This is a sample that favours compounds with a hit; in the whole collection about 1.5% have one here.
CendR NRP1 mod – NRP-1/CendR interaction modulation. O14786. hit rate 0.85% among 360,000. inhibition, % at 25 µM. FAM-RPARPAR peptide binding to NRP-1, fluorescence polarization;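 active means inhibition or corrected inhibition above about 18%, plus a signal ratio from 0.5 to 1.5, limit read from the data, passing the limit was not always enough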
Glyco luc inh – blocks N-linked glycosylation in D54 reporter cells; D54 ERlucT glycosylation luciferase reporter, 24 h; percent of 100 nM tunicamycin response; reporter increase, % at 12.5 µM; hit rate 0.23% among 360,000;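 active means mean luciferase reporter signal, scaled so untreated is 0 and the glycosylation-blocking control 100, at or above a set limit in every replicate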;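 further: luciferase carries N-glycosylation sites so blocking glycosylation raises the light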
miR122 inh – miR-122 inhibition in Huh7 cells; Huh7 miR-122 Renilla luciferase sensor, 48 h; neutral wells = 0, positive control = 100; activation (reporter increase), % at 12.5 µM; hit rate 0.3% among 340,000;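 active means mean replicate activation score at least 90 and every replicate individually at or above 90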;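 further: higher luciferase means less miR-122 activity so hits act as miR-122 inhibitors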
DNA FID counter – fluorescent intercalator displacement, NS3 helicase counter-screen; DNA fluorescent intercalator displacement, fluorescence; AID 1845; hit rate 0.17% among 290,000; inhibition, % at 7.9 µM; in the data active means inhibition above about 37%;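 further: higher means more ethidium bromide displaced from hairpin DNA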
RAD52 inh – inhibitors of human RAD52 DNA annealing | P43351 | recombinant RAD52 DNA annealing, FRET fluorescence | inhibition, % at 18.7 µM | hit rate 0.46% among 360,000;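 active means every replicate showing at least 50% inhibition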
RAD54 branch – blocks human RAD54 Holliday junction branch migration; Q92698; FAM/BHQ fluorescence; inhibition, % at 10.4 µM; hit rate 0.14% among 360,000; AID 602329;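 active means mean normalized replicate activity at least 40 and at least half of replicates scoring 40 or more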;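 further: inhibitors cause a drop in the FAM fluorescence signal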
Target sequence (Q92698 whole entry, looked up): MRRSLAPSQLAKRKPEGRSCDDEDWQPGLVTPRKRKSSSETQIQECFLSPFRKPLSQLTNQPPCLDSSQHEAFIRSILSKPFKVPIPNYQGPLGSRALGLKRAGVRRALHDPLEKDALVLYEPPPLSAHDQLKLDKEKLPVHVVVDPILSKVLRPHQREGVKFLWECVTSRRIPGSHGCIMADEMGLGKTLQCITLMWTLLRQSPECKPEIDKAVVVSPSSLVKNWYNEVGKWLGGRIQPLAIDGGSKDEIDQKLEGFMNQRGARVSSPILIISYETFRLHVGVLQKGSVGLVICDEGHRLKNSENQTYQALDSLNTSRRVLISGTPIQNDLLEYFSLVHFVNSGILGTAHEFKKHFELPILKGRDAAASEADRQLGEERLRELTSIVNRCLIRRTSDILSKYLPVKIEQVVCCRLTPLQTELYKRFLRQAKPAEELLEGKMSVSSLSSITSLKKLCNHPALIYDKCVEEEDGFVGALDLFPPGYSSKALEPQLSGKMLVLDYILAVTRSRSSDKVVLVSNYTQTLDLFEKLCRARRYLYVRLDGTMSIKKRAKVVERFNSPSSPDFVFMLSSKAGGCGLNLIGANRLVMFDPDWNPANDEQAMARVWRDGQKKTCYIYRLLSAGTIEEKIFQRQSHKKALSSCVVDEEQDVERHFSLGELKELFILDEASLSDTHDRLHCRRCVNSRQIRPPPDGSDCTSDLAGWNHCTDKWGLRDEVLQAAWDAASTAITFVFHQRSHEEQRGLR
Large screens that a line does not name were inactive.

COc1ccccc1CCNCc1ccc(OC)c(OCc2ccccc2)c1	Glyco luc inh 34 (no result: RAD52 inh)
COc1ccc(S(=O)(=O)N2CCOCC2)cc1NC(=O)COC(=O)C1COc2ccccc2O1 (configuration not stated)	CendR NRP1 mod 27.8
C#CCOCCOCCOCCNc1nc(N2CCN(C(=O)CCCCCCCCCCNC(=O)[C@H](CO)n3cc(CCCSC)nn3)CC2)nc(N2CCN(C(=O)CCCCCCCCCCNC(=O)[C@H](CCCN=C(N)N)n3cc(C[C@@H](C)CC)nn3)CC2)n1	CendR NRP1 mod 25.1 (no result: DNA FID counter, RAD52 inh)
Cc1c(NC(=O)COC(=O)C2(c3ccc(F)cc3)CCCC2)c(=O)n(-c2ccccc2)n1C	CendR NRP1 mod 22 (no result: miR122 inh, RAD54 branch)
COC(=O)CCC(=O)OC1(C)C(=O)C=C2C=C(C3CC3)N(CCc3ccccn3)C=C2C1=O (configuration not stated)	CendR NRP1 mod 29.7 (no result: DNA FID counter)
O=[N+]([O-])c1ccc(Sc2cc[n+]([O-])c3ccccc23)c([N+](=O)[O-])c1	Glyco luc inh 28.4
CCC(=O)N(C)C[C@H]1Oc2cc(C#CCOC)ccc2S(=O)(=O)N([C@H](C)CO)C[C@@H]1C	none (no result: CendR NRP1 mod, Glyco luc inh, DNA FID counter)
CN1/C(=C/C=C(/C#N)C(N)=O)C(C)(C)c2ccccc21	Glyco luc inh 26 (no result: RAD52 inh)
Cc1cc(C)c(C)c(S(=O)(=O)NCc2ccncc2)c1C	miR122 inh 122.1 (no result: RAD54 branch)
Cc1ccc(S(=O)(=O)N(CC(=O)NCc2cccs2)c2ccccc2)cc1	none (no result: DNA FID counter)
O=C(C1=C[C@H](c2csc3ccccc23)C[C@H](OCCCCO)O1)N1CCN(Cc2ccccc2)CC1	CendR NRP1 mod 27
CCOC(=O)C1=C(C)N(C)C(=O)NC1c1cc2c(cc1Br)OCO2 (configuration not stated)	CendR NRP1 mod 21 (no result: RAD52 inh)
C[C@H]1CCCCO[C@H](CN(C)C(=O)CCCN(C)C)[C@@H](C)CN([C@@H](C)CO)C(=O)c2cc(NC(=O)Nc3ccc(F)cc3)ccc2O1	none (no result: CendR NRP1 mod, Glyco luc inh, DNA FID counter)
COC(=O)CCCC1=CC2=CC(=O)C(C)(OC(=O)c3cccs3)C(=O)C2=CN1CCCCO (configuration not stated)	CendR NRP1 mod 40.0 (no result: DNA FID counter)
Fc1ccccc1CSc1nnc(-c2cccnc2)o1	none (no result: miR122 inh, RAD54 branch)
COc1ccc(NC(=S)Nn2cnnc2)c(OC)c1	CendR NRP1 mod 44
COc1ccc(-c2cc(C)no2)cc1S(=O)(=O)NCC(C)c1ccccc1 (configuration not stated)	miR122 inh 148.2
COc1cc(-c2nc3ccccn3c2NCc2ccccc2)ccc1SC1CCCCC1	none (no result: miR122 inh, DNA FID counter, RAD52 inh)
CCSc1nc2ccccc2n1Cc1cccc([N+](=O)[O-])c1	CendR NRP1 mod 23 (no result: RAD52 inh)
CCCCC#Cc1cncc(C(=O)N/N=C/c2cccc(OC)c2)c1	CendR NRP1 mod 37.5 (no result: miR122 inh, RAD54 branch)
CCC(=O)N1[C@H](CO)[C@H](c2ccc(-c3cccc(F)c3)cc2)[C@H]1CNC(C)=O	none (no result: CendR NRP1 mod, Glyco luc inh, DNA FID counter, RAD52 inh)
O=C(C[C@@H]1CC[C@@H]2[C@H](COC[C@H](O)CN2S(=O)(=O)c2ccc(F)cc2)O1)NCC1CC1	none (no result: CendR NRP1 mod, Glyco luc inh, DNA FID counter)
C[C@@H]1CN([C@@H](C)CO)C(=O)Cc2cc(NC(=O)Nc3ccc4c(c3)OCO4)ccc2O[C@H]1CN(C)C(=O)Nc1ccc(F)cc1	none (no result: CendR NRP1 mod, Glyco luc inh, DNA FID counter, RAD52 inh)
O=C(CN1C(=O)NC2(CCCCCC2)C1=O)Nc1ccc(OC(F)(F)F)cc1	CendR NRP1 mod 27 (no result: DNA FID counter)
O=C(C[C@@H]1CC[C@H]2[C@@H](COC[C@@H](O)CN2S(=O)(=O)c2ccc(Cl)cc2)O1)NCC1CCCCC1	none (no result: CendR NRP1 mod, Glyco luc inh, DNA FID counter)
Cc1ccc(C(=O)N2CCN(c3ccc(C(F)(F)F)cn3)CC2)c(C)c1	CendR NRP1 mod 38.2 (no result: RAD52 inh)
CCOC(=O)N1CCN(c2ncnc3c2oc2nc(C(C)C)c4c(c23)CCC4)CC1	miR122 inh 206.8 (no result: RAD52 inh)
OCC1OC(n2cnc3c(SCc4ccccc4)ncnc32)C(O)C1O (configuration not stated)	Glyco luc inh 113 (no result: DNA FID counter, RAD54 branch)
O=C1c2cc(Cl)ccc2OC2(CCNCC2)C12CC(c1ccc(Cl)cc1)=NO2 (configuration not stated)	CendR NRP1 mod 25 (no result: DNA FID counter, RAD52 inh)
CN1CC[C@]23c4ccccc4N[C@H]1[C@]21CCN(C)[C@H]3Nc2ccccc21	none (no result: DNA FID counter)
Cc1cc(C)cc(OCCNC(=O)C(C)N2C(=O)c3ccccc3C2=O)c1 (configuration not stated)	CendR NRP1 mod 22
O=S(=O)(c1ccccc1)N1[C@@H]2CNC[C@H]1C2c1ccc(-c2cccc(F)c2)cc1 (some centres not stated)	none (no result: CendR NRP1 mod, Glyco luc inh, miR122 inh, DNA FID counter, RAD54 branch)
Cc1ccsc1/C=N/NC(=O)C(=O)NCC(C)C	CendR NRP1 mod 32
NS(=O)(=O)c1cc(C(=O)NNC(=O)c2ccc3c(c2)OCO3)ccc1Cl	CendR NRP1 mod 28 (no result: DNA FID counter)
COc1ccc(NC(=O)N(C)C[C@H]2OCCCC[C@@H](C)Oc3ccc(NC(=O)NC(C)C)cc3C(=O)N([C@H](C)CO)C[C@H]2C)cc1	none (no result: CendR NRP1 mod, Glyco luc inh, DNA FID counter)
COCCNC(=O)[C@H]1[C@H](CO)[C@H]2Cn3c(ccc(C4=CCCCC4)c3=O)[C@@H]1N2C(=O)C1CCCC1	none (no result: CendR NRP1 mod, Glyco luc inh, miR122 inh, DNA FID counter, RAD54 branch)
C[C@@H]1CCCCO[C@@H](CN(C)S(=O)(=O)c2ccc(Cl)cc2)[C@H](C)CN([C@@H](C)CO)C(=O)c2cc(N(C)C)ccc2O1	none (no result: CendR NRP1 mod, Glyco luc inh, DNA FID counter, RAD52 inh, RAD54 branch)
CCOc1ccc2[nH]c(O)c(NC(C)=O)c2c1	CendR NRP1 mod 27.7 (no result: RAD52 inh)
CCCCN(CC)CCNC(=O)c1cc2c(=O)[nH]c3ccccc3c2s1	none
Cc1sc2ncn(CC(=O)N3CCN(c4ccccn4)CC3)c(=O)c2c1S(=O)(=O)N1CCCCC1	CendR NRP1 mod 31
CCC(CNc1cc(OC)cc2cccnc12)NC1CCCCC1 (configuration not stated)	none (no result: miR122 inh, RAD54 branch)
COc1cc(NC(=O)c2ccc([N+](=O)[O-])o2)ccc1NC(=O)c1cccs1	none
Cc1ccc(S(=O)(=O)N(C)C[C@H]2OCCCC[C@@H](C)Oc3ccc(NC(=O)CCCN(C)C)cc3C(=O)N([C@@H](C)CO)C[C@H]2C)cc1	RAD52 inh 51 (no result: CendR NRP1 mod, Glyco luc inh, DNA FID counter)
Cc1ccccc1NC(=O)CCC(=O)N/N=C/c1cccnc1	CendR NRP1 mod 22
C#CCOCCOCCOCCNc1nc(N2CCN(C(=O)[C@H]([C@@H](C)CC)n3cc(CCCN=C(N)N)nn3)CC2)nc(N2CCN(C(=O)[C@H]([C@@H](C)CC)n3cc(CCCN=C(N)N)nn3)CC2)n1	DNA FID counter 43 (no result: CendR NRP1 mod, Glyco luc inh, miR122 inh, RAD52 inh, RAD54 branch)
Cc1ccc(-c2nnc(Nc3ccccc3)c3ccccc23)cc1S(=O)(=O)NCC1CCCO1 (configuration not stated)	miR122 inh 126.8 (no result: RAD52 inh)
O=C(CCCc1ccccc1)Nc1ccnn1C1CCN(Cc2ccccc2)CC1	none
COC(=O)CCC(=O)OC1(C)C(=O)C=C2C=C(C3CC3)N(C(CO)CO)C=C2C1=O (configuration not stated)	CendR NRP1 mod 26.6 (no result: DNA FID counter)
C[C@@H]1CN([C@@H](C)CO)C(=O)c2cc(NC(=O)Cc3ccccc3)ccc2O[C@@H](C)CCCCO[C@@H]1CN(C)C(=O)Cc1ccccc1	none (no result: CendR NRP1 mod, Glyco luc inh, DNA FID counter)
CCOc1ccc(NC(=O)CN2C(=O)C3CC=CCC3C2=O)cc1 (configuration not stated)	none (no result: RAD52 inh)
CC1CCc2cc(F)ccc2N1C(=O)CCC(=O)O (configuration not stated)	CendR NRP1 mod 25 (no result: RAD52 inh)
COc1c2c(c(OC)c3c1c(=O)c1ccccc1n3C)OCO2	none (no result: DNA FID counter, RAD54 branch)
O=C(/C=C/[C@H]1O[C@@H](n2cnc3c(NC(=O)c4ccccc4)ncnc32)[C@H](O)[C@@H]1O)NCc1ccco1	CendR NRP1 mod 22 (no result: DNA FID counter)
COc1ccc(S(=O)(=O)Nc2cccc3c2O[C@@H](CN(C)C(=O)Nc2ccccc2)[C@H](C)CN([C@H](C)CO)C3=O)cc1	none (no result: CendR NRP1 mod, Glyco luc inh, DNA FID counter)
CC(C)CC#Cc1ccc([C@@H]2[C@H]3CN(C(=O)NC4CCCC4)CC(=O)N3[C@H]2CO)cc1	none (no result: CendR NRP1 mod, Glyco luc inh, miR122 inh, DNA FID counter, RAD54 branch)
Cc1cc2cc(CNC(=O)Cc3ccc([N+](=O)[O-])cc3)ccc2n1C	CendR NRP1 mod 29.8 (no result: miR122 inh, RAD54 branch)
COc1cc(Cn2c3ccc(NC(=O)CCc4ccccc4)cc3c(=O)n2C)ccc1F	none (no result: DNA FID counter)

Source: PubChem (several laboratories)
